Experiment [1] is described as follows: qHTS assay to identify aromatase inhibitors - cell viability counter screen (AID 743084;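 further: cells stimulated with testosterone during compound exposure; nearly all actives have a fitted effect of over 55% in size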; further: potency means the concentration at half of the fitted maximal effect). (Quantitative high-throughput screening tests each substance at several concentrations.)
For experiment [2], the target named is Aryl hydrocarbon receptor (Homo sapiens) (UniProt P35869). The experiment can be described thus: qHTS assay to identify small molecule that activate the aryl hydrocarbon receptor (AhR) signaling pathway (AID 743085). Further: nearly all actives have a fitted effect of over 15% in size. Further: potency means the concentration at half of the fitted maximal effect.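 On activation: HG2L7.5c1 human HepG2 liver cells with stably integrated DRE-driven firefly reporter; series mostly up to about 70 µM.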 The method in brief:
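HepG2 cells (HG2L7.5c1) stably carrying a firefly luciferase reporter driven by 20 dioxin responsive elements were exposed to compound for 24 h at 37C after a 5 h settling period; luminescence rise (ONE-Glo) indicated activation.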

Experiment [3] is described as follows: qHTS assay to identify small molecule that activate the aryl hydrocarbon receptor (AhR) signaling pathway - cell viability counter screen (AID 743086). Further: nearly all actives have a fitted effect of over 45% in size. Further: potency means the concentration at half of the fitted maximal effect. The method in brief: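 HepG2-AhR-luc (HG2L7.5c1) cells, 4000/well, were preincubated 5 h at 37C, exposed to compound in qHTS format for 24 hr at 37C, then given CellTiter-Fluor for 30 min; viability was read as fluorescence in the reporter wells.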

The target of experiment [4] is Peroxisome proliferator-activated receptor gamma (Homo sapiens) (UniProt P37231). As to the kind of experiment: qHTS assay to identify small molecule agonists of the peroxisome proliferator-activated receptor gamma (PPARg) signaling pathway (AID 743094; active means well fitted activation curve with a large enough effect in the signal ratio in the repeat runs, not every such curve was filed as active; the % refers to the signal ratio). The method in brief: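 Agonism was assessed in a beta-lactamase reporter system, HEK293H cells with a stably integrated UAS-bla construct under PPARg control; the 17 h treatment at 37C preceded a 1 h room-temperature FRET substrate read.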

Experiment [5] in a line: qHTS assay to identify small molecule antagonists of the peroxisome proliferator-activated receptor gamma (PPARg) signaling pathway - cell viability counter screen (AID 743194). Further: nearly all actives have a fitted effect of over 55% in size. The method in brief: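 PPARg-UAS-bla HEK293H cells were plated, rested 5 h at 37 C, then treated with compounds plus rosiglitazone (50 nM final) for 17 h at 37 C; viability was then read by CellTiter-Glo luminescence after 30 min at room temperature.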

The nature of experiment [6]: qHTS assay for small molecule agonists of the antioxidant response element (ARE) signaling pathway (AID 743202; active means well fitted activation curve with a large enough effect in the signal ratio in the repeat runs, not every such curve was filed as active; the % refers to the signal ratio). The method in brief:
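Following a 16 h, 37 C exposure of reporter HepG2 cells (ARE-driven beta-lactamase, 2,000 cells/well) to compounds, FRET substrate was applied for 2 h at room temperature and fluorescence intensity recorded.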

Experiment [7] is described as follows: qHTS assay for small molecule agonists of the antioxidant response element (ARE) signaling pathway - cell viability counter screen (AID 743203; calls by dose curve; further: nearly all actives have a fitted effect of over 55% in size). The essentials:
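ATP content via CellTiter-Glo luminescence served as the viability measure. Cells: ARE-bla HepG2, 2,000 per well. Exposure: 16 hrs, 37C/5% CO2.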

The nature of experiment [8]: qHTS assay for small molecule activators of the heat shock response signaling pathway - cell viability counter screen (AID 743209). Further: nearly all actives have a fitted effect of over 50% in size. The essentials:
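Compounds dissolved in DMSO were added to overnight-plated HSE-bla HeLa cells and left 5 h at 37 C. Cell viability was quantified by luminescence using CellTiter-Glo.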

A short description of experiment [9]: qHTS assay for small molecule activators of the heat shock response signaling pathway (AID 743210; active means well fitted activation curve with a large enough effect in the signal ratio in the repeat runs, with a control signal flat, not every such curve was filed as active; the % refers to the signal ratio; further: series mostly up to about 63 µM). The essentials: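 Heat shock element–beta-lactamase HeLa reporter cells; qHTS with compounds for 5 h at 37 C; detection by FRET substrate fluorescence after 2.5 h at RT.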
Experiment [10] deals with Peroxisome proliferator-activated receptor gamma (Homo sapiens) (UniProt P37231). As to the kind of experiment: qHTS assay to identify small molecule antagonists of the peroxisome proliferator-activated receptor gamma (PPARg) signaling pathway (AID 743191; calls by dose curve; further: series mostly up to about 63 µM; nearly all actives have a fitted effect of over 30% in size). The essentials: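 GeneBLAzer PPARg UAS-bla HEK293H cells carrying a UAS-driven beta-lactamase reporter were plated at 3000 cells/well, preincubated 5 h at 37C, then given compound for 17 h at 37C; LiveBLAzer B/G FRET substrate was read after 1 h at room temperature.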

Each structure is given as a SMILES string. Where “and” joins values, the source holds several entries; their conditions need not be identical. Identical values can stand only once. Inconclusive results are not listed. Some structures have more than one record in an assay (separate samples or runs), and their calls can disagree. Calls of active or inactive are those of the source. Unless noted, the call rests on the fitted dose curve; in most records, active means well fitted curve in the direction sought with a large enough effect in the repeat runs; inconclusive means weak or mixed curves; inactive means no such curve, though single readings can be large; an effect the other way counts as inactive or inconclusive.

Results on 28 molecules are retold here after PubChem BioAssay (Tox21).

Peroxisome proliferator-activated receptor gamma (Homo sapiens), sequence (P37231 whole entry, looked up): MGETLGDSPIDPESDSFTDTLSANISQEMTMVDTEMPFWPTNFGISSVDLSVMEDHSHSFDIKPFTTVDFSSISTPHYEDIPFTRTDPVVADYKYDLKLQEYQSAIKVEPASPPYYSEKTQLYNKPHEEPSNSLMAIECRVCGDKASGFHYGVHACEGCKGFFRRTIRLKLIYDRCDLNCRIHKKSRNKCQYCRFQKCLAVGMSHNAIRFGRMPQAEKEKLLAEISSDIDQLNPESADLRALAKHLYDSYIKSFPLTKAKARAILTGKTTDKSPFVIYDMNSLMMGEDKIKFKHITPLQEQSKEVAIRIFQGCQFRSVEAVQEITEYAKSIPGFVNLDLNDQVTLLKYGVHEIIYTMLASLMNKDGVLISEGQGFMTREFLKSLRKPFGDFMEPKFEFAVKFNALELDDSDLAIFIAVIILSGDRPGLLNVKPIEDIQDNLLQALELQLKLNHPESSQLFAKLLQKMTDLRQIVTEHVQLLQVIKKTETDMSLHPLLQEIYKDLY
Aryl hydrocarbon receptor (Homo sapiens), sequence (P35869 whole entry, looked up): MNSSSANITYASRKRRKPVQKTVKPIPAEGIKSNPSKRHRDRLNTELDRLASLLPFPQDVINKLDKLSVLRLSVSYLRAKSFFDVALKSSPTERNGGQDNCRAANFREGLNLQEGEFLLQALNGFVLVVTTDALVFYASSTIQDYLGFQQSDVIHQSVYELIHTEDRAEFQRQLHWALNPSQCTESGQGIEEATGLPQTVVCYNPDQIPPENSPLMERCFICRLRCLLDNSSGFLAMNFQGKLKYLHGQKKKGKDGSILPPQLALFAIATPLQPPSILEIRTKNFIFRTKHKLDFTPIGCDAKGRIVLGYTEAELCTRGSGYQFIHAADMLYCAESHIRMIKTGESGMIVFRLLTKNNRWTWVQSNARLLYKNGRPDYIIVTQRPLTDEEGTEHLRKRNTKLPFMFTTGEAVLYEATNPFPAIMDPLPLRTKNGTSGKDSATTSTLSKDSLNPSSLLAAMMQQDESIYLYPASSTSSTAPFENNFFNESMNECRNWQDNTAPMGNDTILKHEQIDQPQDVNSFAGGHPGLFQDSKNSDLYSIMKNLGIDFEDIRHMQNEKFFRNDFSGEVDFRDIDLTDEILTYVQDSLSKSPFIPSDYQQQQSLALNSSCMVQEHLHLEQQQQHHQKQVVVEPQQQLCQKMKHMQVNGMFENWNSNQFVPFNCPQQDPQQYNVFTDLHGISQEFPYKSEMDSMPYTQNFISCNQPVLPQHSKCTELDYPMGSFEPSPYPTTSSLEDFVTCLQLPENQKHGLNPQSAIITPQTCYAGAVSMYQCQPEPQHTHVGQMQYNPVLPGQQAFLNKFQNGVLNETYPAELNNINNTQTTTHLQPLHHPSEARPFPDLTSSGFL

Take `CC[C@H]1OC(=O)[C@H](C)[C@@H](O[C@H]2C[C@@](C)(OC)[C@@H](O)[C@H](C)O2)[C@H](C)[C@@H](O[C@@H]2O[C@H](C)C[C@H](N(C)C)[C@H]2O)[C@](C)(O)C[C@@H](C)/C(=N\OCOCCOC)[C@H](C)[C@@H](O)[C@]1(C)O`: in [1], the Potency entry was “inactive and 10.2 µM (active)”. Besides, the Potency entry in experiment [2], in experiment [3], in experiment [5], in experiment [6], in experiment [7] and in experiment [8] was “inactive” throughout. In [4], the call was inactive.
As for `COC(C)(C)OC`, the Potency result in experiment [1], in experiment [2], in experiment [3], in experiment [5], in [6] and in experiment [7] was “inactive” each time. Moreover, in experiment [9], the Potency result was “inactive”. For the same molecule, the call in [4] was inactive.
For the molecule `O=C(c1ccccc1)c1ccc(O)cc1`, the Potency entry in [1], in experiment [2], in experiment [3], in experiment [10], in experiment [5] and in experiment [8] was “inactive” each time. Besides, the Potency result in experiment [9] was “inactive”. The result in experiment [4] was inactive.
In the case of `COc1ccc(CCN(C)CCCN2CCc3cc(OC)c(OC)cc3CC2=O)cc1OC`, the Potency result in experiment [1], in experiment [2], in experiment [3], in experiment [5], in [6] and in [7] was “inactive” in each case. The Potency result in [8] was “inactive”. The result in experiment [4] was inactive.
Turning to `CCN(Cc1cccc(S(=O)(=O)O)c1)c1ccc(C(=C2C=CC(=[N+](CC)Cc3cccc(S(=O)(=O)O)c3)C=C2)c2ccccc2S(=O)(=O)[O-])cc1`, the Potency was 13.7 µM (active) in experiment [1] and 27.4 µM (active) in experiment [3]. In addition, the Potency result in experiment [2], in experiment [5], in experiment [6] and in [9] was “inactive” each time. Besides, the result in experiment [4] was inactive.
For `CC(=O)NCCO`, the Potency entry in [1], in experiment [2], in experiment [3], in [10], in experiment [5] and in [7] was “inactive” in each case. The Potency result in experiment [8] and in experiment [9] was “inactive” in each case. Also, the call in [4] was inactive.
With `NC(=O)c1ccccc1[N+](=O)[O-]`, the Potency entry in experiment [1], in [2], in [3], in experiment [5], in experiment [7] and in experiment [8] was “inactive” throughout. In experiment [9], the Potency entry was “inactive”. Moreover, in experiment [4], the outcome was inactive.
Regarding `CCCCC[C@H](O)/C=C/[C@H]1[C@H](O)CC(=O)[C@@H]1C/C=C\CCCC(=O)O`, the Potency entry in experiment [1], in experiment [2], in [3], in [10], in [5] and in experiment [7] was “inactive” throughout. In addition, the Potency entry in experiment [8] and in experiment [9] was “inactive” throughout. Besides, the molecule was called inactive in experiment [4].
Consider `Cc1ccc2c(c1)CCCN2`, for which the Potency entry in experiment [1], in [3], in experiment [5], in experiment [6], in experiment [7] and in experiment [8] was “inactive” each time. In addition, the Potency entry in [9] was “inactive”. The Potency in experiment [2] is 61.1 µM (active). In addition, the molecule was classed as inactive in [4].
For `CCCCCCC(O)CCOC(C)=O` (configuration not stated), the Potency result in experiment [1], in experiment [2], in experiment [3], in [5], in experiment [6] and in experiment [7] was “inactive” each time. Besides, the Potency entry in experiment [8] and in experiment [9] was “inactive” throughout. In [4], the molecule was classed as inactive.
In the case of `O=C(O)CCC(=O)OC[C@@H](NC(=O)C(Cl)Cl)[C@H](O)c1ccc([N+](=O)[O-])cc1`, the Potency result in experiment [1], in experiment [2], in experiment [3], in experiment [5], in [6] and in experiment [7] was “inactive” each time. Besides, the Potency result in experiment [8] is “inactive”. In addition, the call in experiment [4] was inactive.
`Cc1c(C2(c3cc(Br)c(O)c(Br)c3C)OS(=O)(=O)c3ccccc32)cc(Br)c(O)c1Br`: the Potency in experiment [1] was 18.8 µM (active); in experiment [3] it was 10.5 µM (active). Further, the Potency result in experiment [2], in [10], in experiment [5], in experiment [8] and in experiment [9] was “inactive” throughout. Further, in [4], the result was inactive.
Regarding `CC(=O)OCC1=C(C(=O)O)N2C(=O)[C@@H](NC(=O)CSc3ccncc3)[C@H]2SC1`, the Potency entry in [1], in experiment [2], in [3], in experiment [10], in [5] and in experiment [7] was “inactive” throughout. Besides, the Potency result in [8] and in experiment [9] was “inactive” each time. In addition, the molecule was classed as inactive in [4].
Take `CC(C)C1CCC(C(=O)N[C@H](Cc2ccccc2)C(=O)O)CC1` (some centres not stated): the Potency result in experiment [1], in experiment [2], in [3], in [5], in experiment [6] and in [7] was “inactive” throughout. Also, the Potency result in experiment [8] and in experiment [9] was “inactive” each time. Also, the outcome in [4] was inactive.
As to `COc1cc(S(=O)(=O)Nc2ccccc2)c(OC)cc1N`, the Potency result in experiment [1], in [2], in experiment [3], in experiment [10], in experiment [5] and in experiment [8] was “inactive” each time. Also, the Potency entry in [9] was “inactive”. In addition, in experiment [4], the molecule was called inactive.
As for `N[C@@H](Cc1cc(I)c(O)c(I)c1)C(=O)O`, the Potency entry in [1], in experiment [2], in experiment [3], in experiment [5], in experiment [6] and in experiment [7] was “inactive” throughout. In addition, the Potency entry in experiment [8] and in experiment [9] was “inactive” each time. Moreover, the molecule was called inactive in [4].
Regarding `CC1C(C)(C)C2=C(C(=O)CCC2)C1(C)C` (configuration not stated), the Potency entry in experiment [1], in experiment [2], in [3], in experiment [10], in experiment [5] and in experiment [8] was “inactive” in each case. In [9], the Potency entry is “inactive”. Also, the molecule was classed as inactive in experiment [4].
With `O=NN(CCCl)C(=O)NCCCl`, the Potency entry in experiment [1], in [2], in experiment [3], in experiment [10], in experiment [7] and in [8] was “inactive” each time. Moreover, the Potency result in experiment [9] was “inactive”. In addition, the call in [4] was inactive.
Take `COc1cc(NS(=O)(=O)c2ccc(N)cc2)nc(C)n1`: the Potency result in [1], in experiment [2], in [3], in experiment [5], in experiment [6] and in experiment [7] was “inactive” in each case. The Potency entry in [8] and in experiment [9] was “inactive” each time. Besides, the result in experiment [4] was inactive.
Consider `COC(=O)c1sccc1S(N)(=O)=O`, for which the Potency result in [1], in experiment [2], in experiment [3], in experiment [10], in experiment [5] and in experiment [7] was “inactive” each time. Besides, the Potency result in experiment [8] and in experiment [9] was “inactive” in each case. Moreover, in [4], the molecule was called inactive.
For `O=C1OC[C@H](Cc2cccc(O)c2)[C@H]1Cc1cccc(O)c1`, the Potency entry in experiment [1], in experiment [2], in experiment [3], in experiment [10], in [6] and in experiment [7] was “inactive” throughout. Besides, the Potency result in [8] and in [9] was “inactive” throughout. Also, in experiment [4], the outcome was inactive.
Consider `Nc1ccc(F)cc1`, for which the Potency result in experiment [1], in experiment [2], in experiment [3], in experiment [5], in [6] and in experiment [7] was “inactive” in each case. Further, the Potency result in [8] and in experiment [9] was “inactive” throughout. Further, the molecule was classed as inactive in experiment [4].
As for `CSSc1ccoc1C`, the Potency result in experiment [1], in experiment [2], in experiment [3], in experiment [5], in [6] and in experiment [8] was “inactive” throughout. Further, the Potency result in experiment [9] is “inactive”. The molecule was classed as inactive in experiment [4].
With `CC(C)COC(=O)c1ccc(O)cc1`, the Potency result in experiment [1], in experiment [2], in [3], in experiment [10], in experiment [5] and in [7] was “inactive” each time. Moreover, the Potency result in [8] and in experiment [9] was “inactive” in each case. Moreover, the molecule was called inactive in experiment [4].
On to `C=Cc1ccc(OC(C)=O)cc1`, for which the Potency entry in experiment [1], in experiment [2], in experiment [3], in [10], in experiment [5] and in experiment [7] was “inactive” in each case. The Potency result in experiment [8] and in experiment [9] was “inactive” throughout. Also, in experiment [4], the molecule was called inactive.
Take `O=C1NC(=O)c2cccc3cccc1c23`: the Potency entry in [1], in experiment [3], in experiment [10], in [5], in [8] and in experiment [9] was “inactive” throughout. The Potency in experiment [2] is 21.7 µM (active). In addition, the call in experiment [4] was inactive.
For `CN=C(N)NC(=O)Nc1c(C)cccc1C`, the Potency entry in [1], in [2], in experiment [3], in experiment [10], in experiment [5] and in [6] was “inactive” in each case. In addition, the Potency result in experiment [7] and in experiment [9] was “inactive” each time.
As to `O=C1CC[C@@H](C(=O)O)N1`, the Potency result in [1], in experiment [2], in experiment [3], in [10], in [5] and in [6] was “inactive” throughout. For the same molecule, the Potency entry in experiment [7], in experiment [8] and in experiment [9] was “inactive” throughout.
